Test [1] addresses Cell division control protein 42 homolog (Homo sapiens) (UniProt P60953). Briefly: activated mutant Cdc42 GTP-binding inhibitors, dose response, biochemical, multiplex bead flow cytometry, Bodipy-FL-GTP (AID 1333).
For test [2] the target is unchanged. Briefly: wildtype Cdc42 GTP-binding inhibitors, dose response, biochemical, multiplex bead flow cytometry, Bodipy-FL-GTP (AID 1334;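 active = fitted half-maximal concentration within the tested range, moderate curve steepness, significant signal drop, and little compound fluorescence or bead-linkage interference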). The conditions noted are these: bead-based flow cytometry, Bodipy-FL-GTP binding to GST-Cdc42; at 100 µM (top of the series) unless noted. On the technique in general: Flow cytometry measures light scatter and fluorescence of single cells or particles in a stream.

Test [3] concerns the target GTPase HRas (Homo sapiens) (UniProt P01112). Briefly: inhibitors of GTP binding to wildtype Ras, dose response, biochemical, multiplex bead flow cytometry (AID 1335;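 active = fitted half-maximal concentration within 10 nM to 100 µM, steepness 0.5 to 2, significant signal drop, low assay interference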). The conditions noted are these: bead-based flow cytometry, Bodipy-GTP binding to GST-Ras; at 100 µM (top of the series) unless noted.
The test system of test [4] is Ras-related protein Rab-7a (dog), GTP binding. Briefly: Rab7 GTP binding inhibitors, potency, dose response, biochemical, wildtype, multiplex bead flow cytometry (AID 1336; call rule not given here).
For test [5], the target named is Ras-related C3 botulinum toxin substrate 1 (Homo sapiens) (UniProt P63000). Briefly: wildtype Rac1 GTP binding inhibitors, dose response, biochemical, multiplex bead flow cytometry (AID 1340;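 active = dose curve with midpoint inside tested range, moderate steepness, plateau gap beyond fit error, low compound glow and bead-link interference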). The note with it: GST-Rac1 beads, Bodipy-FL-GTP binding; at 100 µM (top of the series) unless noted.
Test [6] concerns the target GTPase HRas (Homo sapiens) (UniProt P01112). Briefly: activated Ras mutant GTP binding inhibitors, dose response, biochemical, multiplex bead flow cytometry (AID 1341;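 active = dose-response curve with midpoint inside the tested range, moderate steepness, significant amplitude and little compound fluorescence or bead-attachment interference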;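 note: GST-tagged constitutively activated Ras mutant immobilized on beads and multiplexed with other GTPases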).

Molecules are shown by their SMILES. For part of these data: Potency and affinity values are given separately. Active and inactive are the calls of the source.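 Rule for the calls, unless noted: active = fitted half-maximal concentration within the tested dose range, moderate curve steepness, a statistically real signal drop, and little compound fluorescence or tag-binding interference; inactive = the rest.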

The results in this text go back to PubChem BioAssay.

Sequence of GTPase HRas (Homo sapiens) (P01112 whole entry, looked up): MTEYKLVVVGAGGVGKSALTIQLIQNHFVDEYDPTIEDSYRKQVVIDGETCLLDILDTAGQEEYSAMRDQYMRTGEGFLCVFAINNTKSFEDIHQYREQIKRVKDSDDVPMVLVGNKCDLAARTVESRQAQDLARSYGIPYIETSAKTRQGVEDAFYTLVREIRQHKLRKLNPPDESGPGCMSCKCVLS
Sequence of Cell division control protein 42 homolog (Homo sapiens) (P60953 whole entry, looked up): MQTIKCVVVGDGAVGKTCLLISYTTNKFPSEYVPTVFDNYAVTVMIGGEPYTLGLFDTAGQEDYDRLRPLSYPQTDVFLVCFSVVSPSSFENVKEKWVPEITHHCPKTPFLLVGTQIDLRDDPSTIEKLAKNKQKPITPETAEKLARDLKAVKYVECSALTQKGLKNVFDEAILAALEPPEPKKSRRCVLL

As to `COc1ccc(/C=C2\SC(=S)NC2=O)cc1OS(=O)(=O)c1ccc(NC(C)=O)cc1`, the call in test [1], in test [4] and in test [6] was inactive. For the same compound, the fluorescence, percent of control (lower = inhibition) in test [2] was determined as 30.9%. This compound showed a GTP binding, percent of control in test [3] of 80.1%. This compound also yielded a GTP binding signal, raw median fluorescence (lower = inhibition) (MCF (arbitrary fluorescence units)) in test [5] of 261.
In the case of `COc1ccc(CNCc2sc(C(=O)O)cc2C)cc1OC`, the call in test [1], in test [4] and in test [6] was inactive. In addition, the fluorescence, percent of control (lower = inhibition) in test [2] came to 59.2%. Moreover, the GTP binding, percent of control in test [3] amounted to 78.1%. In test [5], this compound gave a GTP binding signal, raw median fluorescence (lower = inhibition) (MCF (arbitrary fluorescence units)) of 32.2.
For `O=c1c2ccccc2nc2c3ccccc3c(NCc3ccccn3)nn12`, the call in test [1], in test [4] and in test [6] was inactive. In test [2], the fluorescence, percent of control (lower = inhibition) turned out to be 33.4%. In test [3], this compound returned a GTP binding, percent of control of 68.8%. In addition, in test [5], the GTP binding signal, raw median fluorescence (lower = inhibition) (MCF (arbitrary fluorescence units)) was 167.
With `CN(/N=C/c1ccc(Br)o1)C1=NS(=O)(=O)c2ccccc21`, the result in test [1], in test [4] and in test [6] was inactive. For the same compound, the fluorescence, percent of control (lower = inhibition) in test [2] was determined as 32.2%. In test [3], this compound returned a GTP binding, percent of control of 69.7%. Moreover, the GTP binding signal, raw median fluorescence (lower = inhibition) (MCF (arbitrary fluorescence units)) in test [5] amounted to 185.
As for `O=C(Nc1ccc(S(=O)(=O)N2CCCc3ccccc32)cc1)C1CCCO1` (stereo not given), the result in test [1], in test [4] and in test [6] was inactive. The fluorescence, percent of control (lower = inhibition) in test [2] was found to be 33.2%. In test [3], this compound came in with a GTP binding, percent of control of 79.9%. The compound further gave a GTP binding signal, raw median fluorescence (lower = inhibition) (MCF (arbitrary fluorescence units)) in test [5] of 286.
As for `Cc1ccc(C(=O)Nn2c(O)c(C=C3N=c4ccccc4=N3)sc2=S)cc1`, the call in test [1], in test [4] and in test [6] was inactive. The fluorescence, percent of control (lower = inhibition) in test [2] is 47.7%. This compound also returned a GTP binding, percent of control in test [3] of 50.4%. In test [5], this compound had a GTP binding signal, raw median fluorescence (lower = inhibition) (MCF (arbitrary fluorescence units)) of 129.
Consider `Cc1noc(NS(=O)(=O)c2ccc(NC(=O)CSc3nnc4c(n3)[nH]c3ccccc34)cc2)c1C`, for which the compound was classed as inactive in test [1], in test [4] and in test [6]. Moreover, the fluorescence, percent of control (lower = inhibition) in test [2] came out at 21.2%. Further, in test [3], the GTP binding, percent of control came to 32.7%. Besides, the GTP binding signal, raw median fluorescence (lower = inhibition) (MCF (arbitrary fluorescence units)) in test [5] amounted to 41.2.
Regarding `Cc1cc(C)n2nc(C(=O)Nc3ccc(S(=O)(=O)N4CCCC4)cc3)nc2n1`, the compound was classed as inactive in test [1], in test [4] and in test [6]. The fluorescence, percent of control (lower = inhibition) in test [2] was determined as 37%. The compound also showed a GTP binding, percent of control in test [3] of 82.5%. In test [5], this compound registered a GTP binding signal, raw median fluorescence (lower = inhibition) (MCF (arbitrary fluorescence units)) of 257.
Take `O=C(O)c1ccc(Nc2nc(-c3cccnc3)nc3ccccc23)cc1`: the compound was called inactive in test [1], in test [4] and in test [6]. Further, in test [2], the fluorescence, percent of control (lower = inhibition) was found to be 27.9%. For the same compound, the GTP binding, percent of control in test [3] worked out at 66.3%. For the same compound, the GTP binding signal, raw median fluorescence (lower = inhibition) (MCF (arbitrary fluorescence units)) in test [5] amounted to 142.
As for `NS(=O)(=O)c1cccnc1Nc1c(Cl)cccc1Cl`, the compound was classed as inactive in test [1], in test [4] and in test [6]. In addition, the fluorescence, percent of control (lower = inhibition) in test [2] came out at 90.6%. This compound had a GTP binding, percent of control in test [3] of 152%. The GTP binding signal, raw median fluorescence (lower = inhibition) (MCF (arbitrary fluorescence units)) in test [5] was 187.
On to `O=C(CN1C(=O)S/C(=C/c2cccnc2)C1=O)N1CCOCC1`, for which the call in test [1], in test [4] and in test [6] was inactive. The fluorescence, percent of control (lower = inhibition) in test [2] amounted to 54.1%. In test [3], this compound displayed a GTP binding, percent of control of 68.5%. Moreover, the GTP binding signal, raw median fluorescence (lower = inhibition) (MCF (arbitrary fluorescence units)) in test [5] worked out at 221.
As to `COc1cccc(OC)c1-c1nn2c(-c3cc(-c4ccccc4)n[nH]3)nnc2s1`, the result in test [1], in test [4] and in test [6] was inactive. In test [2], the fluorescence, percent of control (lower = inhibition) was determined as 131% [at 33.3 µM]. In addition, in test [3], the GTP binding, percent of control came out at 1380%. In test [5], the GTP binding signal, raw median fluorescence (lower = inhibition) (MCF (arbitrary fluorescence units)) was 438 [at 33.3 µM].
For `Cc1cc(C)n2nc(C(=O)Nc3cccc(S(=O)(=O)N4CCCC4)c3)nc2n1`, the compound was called inactive in test [1], in test [4] and in test [6]. Besides, the fluorescence, percent of control (lower = inhibition) in test [2] was determined as 33.5%. In addition, in test [3], the GTP binding, percent of control came out at 78.7%. The same compound came in with a GTP binding signal, raw median fluorescence (lower = inhibition) (MCF (arbitrary fluorescence units)) in test [5] of 227.
Turning to `COc1ccc(NC(=O)c2cc3nc(-c4ccccc4)cc(C)n3n2)cc1OC`, the compound was classed as inactive in test [1], in test [4] and in test [6]. Moreover, the fluorescence, percent of control (lower = inhibition) in test [2] is 33.2%. This compound yielded a GTP binding, percent of control in test [3] of 76.8%. The GTP binding signal, raw median fluorescence (lower = inhibition) (MCF (arbitrary fluorescence units)) in test [5] amounted to 218.
`O=C1/C(=C/c2ccc(N3CCOCC3)o2)SC(=Nc2ccccc2)N1CCc1c[nH]c2ccccc12`: the outcome in test [1], in test [4] and in test [6] was inactive. Further, the fluorescence, percent of control (lower = inhibition) in test [2] is 104%. Moreover, the GTP binding, percent of control in test [3] amounted to 114%. The compound further gave a GTP binding signal, raw median fluorescence (lower = inhibition) (MCF (arbitrary fluorescence units)) in test [5] of 242.
